This is part of a sample that, as a whole, favours compounds with a hit. Of some 79,000 tested, about 15% had one in any assay. Unmarked numbers belong to inactive results. Active and inactive are the calls of the source. Rule as the data show it: active = growth inhibition above about 70%; inactive = the rest.
How the values were obtained:
[1] = NCI Yeast Anticancer Drug Screen. Data for the rad50 strain (AID 155);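 also: 0% = growth of vehicle-only cultures of the same strain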; details: S. cerevisiae rad50 strain growth inhibition, stronger effect = higher value; at 50.0 µM unless noted
In short: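 Compounds were tested on a yeast strain with an engineered DNA damage repair alteration; the reported value is growth inhibition normalised to vehicle treatment.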

[2] = NCI Yeast Anticancer Drug Screen. Data for the mec2-1 strain (AID 157); details: S. cerevisiae mec2-1 strain, stronger effect = higher value; at 50.0 µM unless noted
In short: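 Growth inhibition is read against vehicle-treated controls after compound exposure of the mec2-1 yeast strain, which is defective in DNA damage repair or cell cycle control.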

[3] = NCI Yeast Anticancer Drug Screen. Data for the sgs1 mgt1 strain (AID 161);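 also: 0% = growth of cultures given vehicle only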; details: S. cerevisiae sgs1 mgt1 strain, stronger effect = higher value; at 50.0 µM unless noted
In short: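 Compounds are added to genetically altered yeast, and growth is compared with cultures given vehicle alone to give percent inhibition.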

[4] = NCI Yeast Anticancer Drug Screen. Data for the cln2 rad14 strain (AID 165);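 also: 0% = growth equal to vehicle treated cultures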; details: S. cerevisiae cln2 rad14 strain, stronger effect = higher value; at 50.0 µM unless noted
In short: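 Growth inhibition, relative to vehicle-treated controls, is the read-out. The test organism is a yeast strain with defined genetic alterations, cln2 rad14.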

[5] = NCI Yeast Anticancer Drug Screen. Data for the bub3 strain (AID 167); details: S. cerevisiae bub3 mutant strain, stronger effect = higher value; at 50.0 µM unless noted
In short: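 Growth of a checkpoint-deficient yeast mutant is measured after compound exposure. Values represent inhibition relative to vehicle.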

[6] = NCI Yeast Anticancer Drug Screen. Data for the mlh1 rad18 strain (AID 175); details: S. cerevisiae mlh1 rad18 strain growth inhibition, stronger effect = higher value; at 50.0 µM unless noted
In short: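 Cells of a genetically altered yeast strain, deficient in DNA damage repair, were treated with compound. Their growth was then compared with that of vehicle-treated cultures to give inhibition.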

SMILES | growth inhibition [1] | growth inhibition [2] | growth inhibition [3] | growth inhibition [4] | growth inhibition [5] | growth inhibition [6]
NNC(=O)c1nnn(CCc2ccccc2)c1C(=O)NN | -1.45% | 3.25% | -1.15% | 5.55% | -9.55% | -3.9%
CC1=C(C(=O)Nc2ccccc2)C(c2ccccc2Cl)C(C(=O)Nc2ccccc2)=C(C)N1 | 14.8% | -0.35% | -6.25% | 14.4% | – | 6.65%
CCOC(=O)c1ccc(NC(=O)Nc2cc(Cl)ccc2C)cc1 | 38.9% | 8.45% | 16.1% | 6.4% | 36.2% | 25.4%
O=C(c1cccs1)N(C(=S)N1CCN(c2ccccc2)CC1)C1CCCCC1 | -0.45% | -5.9% | -8% | 13.4% | – | -10.4%
CN(CCO)c1ccccc1 | -12.3% | -14.8% | -40.4% | -17.9% | – | -8%
CC12CC[C@H](O)C(C)(C)[C@H]1CC[C@](C)(O)C2COc1ccc2ccc(=O)oc2c1 (some centres not stated) | 86.3% (active) | 75.2% (active) | 85.6% (active) | 37.1% | – | 77.1% (active)
CC(C)C1CCC2C(CCC3C(C)(C(=O)O)CCCC23C)C1 (configuration not stated) | -2.35% | 14.1% | -0.85% | 21% | – | 25.2%
COc1cccc(C#CC(=O)O)c1 | -25.6% | -20.9% | -18.9% | -5.35% | – | -11.6%
CCN(CC)CCCNc1ncnc2c1C(c1ccccc1)c1ccccc1-2 (configuration not stated) | 8.5% | -14.7% | 1.7% | 6% | – | -6.9%
C#CC(C)(O)CCC(C)C (configuration not stated) | -10% | -16.1% | -3.3% | 14.5% | – | -16.9%
O=C(NCN1CCOCC1)NC(=O)NCN1CCOCC1 | -10.6% | 7.4% | -7.6% | -3.9% | – | -3.95%
CSc1nc2c(nc(N)n2C2OCC(O)C(O)C2O)c(=O)n1C (configuration not stated) | 12.1% | 14.1% | 22.6% | 32.6% | 17.9% | 32.2%
COc1ccc(C=NCC(OC)OC)cc1OCc1ccccc1 | -14.9% | 7.15% | 14% | -16.4% | – | 12.4%
CCOC(=O)C/C(=N\NC(=O)c1ccccc1O)C(=O)OCC | 5.8% | 1.95% | 5.85% | 0.9% | – | 29.9%
CN(C(=O)CCC1OCCO1)c1cc(N)ccc1OCc1ccccc1 | 15.3% | -0.7% | -7.2% | 4.8% | – | -18.6%
O=C(Cc1cccnc1)c1cccnc1 | -52.3% | -18.9% | -8.15% | -11.9% | – | -7.55%
CC(=C=CC(c1ccccc1)(c1ccccc1)c1ccccc1)CC(c1ccccc1)(c1ccccc1)c1ccccc1 | 95% (active) | 97.8% (active) | 90.3% (active) | 97.1% (active) | – | 94% (active)
O=C(Nc1ccc(F)cc1)c1ccc([N+](=O)[O-])cc1 | 0.5% | -1% | 36.1% | -9.6% | – | 8.15%
CN(C)c1nc(NC(=O)NC(=O)c2c(F)cccc2F)nc(N(C)C)n1 | -2% | 11.3% | 1.55% | 8.45% | – | 10.3%
CN(C(=O)Nc1ccccc1)c1ccc(O)cc1 | 19.4% | -8.55% | -16.4% | -11.9% | – | 12.7%
COc1ccc(C(CC(=O)C(C)(C)CN2CCCCC2)SCCS(=O)(=O)O)cc1 (configuration not stated) | -2.75% | -4.9% | -3.15% | 2.85% | -1.6% | 4.15%
O=C(CO[N+](=O)[O-])OC/C=C/c1ccccc1 | -4.25% | 5.35% | -2% | -0.65% | – | 8.6%
NC(=O)C(=Cn1c(=S)[nH]c2ccc([N+](=O)[O-])cc21)C(N)=O | -10% | -40.9% | -9.9% | 11.7% | – | 31.9%

SMILES | growth inhibition [1] | growth inhibition [2] | growth inhibition [3] | growth inhibition [4] | growth inhibition [5] | growth inhibition [6]
CN(C)c1cccc2ccccc12 | -1.25% | 9.1% | 20.7% | -24.3% | – | 18.9%
C(=Nc1ccc(N=Cc2ccco2)cc1)c1ccco1 | 10.8% | 2.3% | 0.5% | -8.1% | – | 7.35%
O=CNc1cccnc1C1OCCO1 | 4.85% | 5.85% | – | -13.3% | -4.75% | 7.65%
COc1ccc(C2c3cc(OC)c(OC)cc3C(Cc3ccc([N+](=O)[O-])cc3)C2c2ccc([N+](=O)[O-])cc2)cc1OC (configuration not stated) | 10.7% | 19.8% | – | 16.1% | 23.2% | 6.55%
O=C(N[C@@H](CSSC[C@H](NC(=O)OCc1ccccc1)C(=O)O)C(=O)O)OCc1ccccc1 | 15.6% | 0.85% | 9.2% | – | 2.7% | 2.55%
COC(=O)c1ccc(-n2cc(C(=O)OC)c([N+]#N)c2[O-])cc1 | 9.4% | 11.6% | – | -13.6% | 18.9% | 16.6%
CC(=O)C(C)(CC#N)C(CC=O)CCC#N (configuration not stated) | 15.9% | 4.7% | – | -1.45% | 14% | -1%
Cc1c(NC(=S)NC(=O)c2ccc([N+](=O)[O-])cc2)c(=O)n(-c2ccccc2)n1C | 19.6% | 5.7% | – | 17.9% | 32.9% | 18.6%
Cc1nc(CO)c(-c2ccc([N+](=O)[O-])cc2)o1 | 0.4% | -4% | – | -20.4% | – | -1.5%
N#CC(C(=S)Nc1ccccc1)=C1Nc2ccccc2N1 | 7.2% | -36.2% | -18.1% | – | – | -22.8%
Nn1c(-c2ccccc2)nc2ccc(Br)cc2c1=O | 0.95% | 7.55% | – | 24.8% | 7.95% | 43.5%
CC(C)CCNc1ccccc1 | 1.55% | -7.65% | – | -2.8% | 3.55% | 0.45%
Cc1nnc(-n2cccc2)s1 | 0.8% | -18.9% | – | -3.55% | -4.1% | 3.25%
CC(=O)Nc1ccc(NC(=O)NCCCCCCNC(=O)Nc2ccc(NC(C)=O)cc2)cc1 | -1.5% | 2.7% | – | -20.6% | -1.7% | 5.5%
N#C/C=C\c1ccc(-c2cc(C(F)(F)F)cc(C(F)(F)F)c2)o1 | -49% | -22.6% | – | 3.65% | 10.8% | -57.5%
O=C1/C(=C\c2ccccc2)Sc2cc[nH]c21 | 13.5% | 1.3% | – | -1.95% | -1.85% | 17.2%
Nc1ccccc1NC(=O)C(F)(F)C(F)(F)C(F)(F)C(=O)Nc1ccccc1N | 3.15% | -6.25% | – | -12.3% | 28.6% | -16.6%
O=c1ccn(C2OC(COC3CCCCO3)C(OC3CCCCO3)C2OC2CCCCO2)c(=O)n1-c1ccccc1 (configuration not stated) | 39.7% | -4.8% | – | -1.4% | -2.65% | 5.25%
N#Cc1[nH]c(=O)n(-c2ccc([N+](=O)[O-])cc2)c1N | -29.4% | -59.8% | – | -1.7% | -12.1% | -39.9%
Cc1ccc2c(c1)C1(c3ccc(Cl)cc3Cl)Oc3ccc(C)cc3C(c3ccc(Cl)cc3Cl)(O2)O1 | -1.5% | 1.5% | – | -4.65% | -2.7% | 16.6%
NN1CCN(CCO)CC1 | -0.1% | -39.6% | – | 12.2% | -4% | 21.6%
CCC12CCCNC1c1c(n(C)c3ccccc13)C(C(=O)OC)C2 (configuration not stated) | 36.9% | -2.9% | 25% | – | -9.05% | -20.7%
CCN(CC)CCN1CC(=O)N2CCCCN2C(=O)C1 | 17.2% | 4.5% | – | 13.4% | 7.85% | 10.6%

Reference: PubChem BioAssay (NCI)
